Experimental findings from the supplement of paper PMC6555819 are described below.

For this test, the system named is PPARg:RXRa 30nM:10nM, anti-RXR (NR concentration 30 nM, RXRa partner concentration 10 nM). Kind of test: PBM binding z-score (relative to random genomic background probes); higher = stronger binding; sequences stand for … in GC…GCGATTGACAGCGTAGAATGAAGG
In short, it runs like this: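 Antibodies against each partner of ligand-free nuclear receptor dimers (one per run) detected binding on custom Agilent 4×180K protein-binding microarrays after 1 h incubation. The double-stranded probes had 34-nt variable regions carrying direct-repeat seeds, single-nucleotide variants, half-site ablations and random human genomic background sequences. Binding z-scores, from regression-normalized fluorescence, use the random background probes as reference.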
CCTAGCAGGCCAGTCTGGGTCACTCAAGGCTTGA gave a PBM binding z-score of -1.1. For GCTCGGAGGACAAGGTCCGAGCTTTGTCCGTAGA the value was -1.34. The same measure for AGAATGATGTTACCAAAGATCAGGGAAACGCTTG: 0.0901; for ACTATTAGTTGAGACGAGGGCAACCCATAGGTTG: 0.398; for CGTCCAGGGTCAAAGGTCAGTGAAGAGATGACGG: 7.61. For AGACAAAGTTCACTAGGTAACGTAAGATTCAGCT the value was 2.55; for GCGACTGGGGCAAAGCAGCTTACCATAAGGTTGG, -0.326; for CCTAACGGGTCAAGGTTATAGCACGGGTGGTACG, 1.21. CTCGAAAGGTCTTGCTCAGGTGAGTATACCAAAC returned a PBM binding z-score of -0.064. The same measure for CAAACTAGGTCACAGATGTCAAAGTCCGTGCGTA: 5.52; for TCGGGTAGGTTAGGGGCATTCAGAATGGCGTCGA: 1.98.

Sequence CAAACTAGGTCAAGAGGTCAACGTCCGCTTCCCG showed a PBM binding z-score of 7.54.

CCTATTAGTTGACTATAAGGGCAACCGAAGCTCG: the PBM binding z-score turned out to be 0.0994. The same measure for ATCGAGAGGTCGTGAGGTGAGTATACAGAAAGGC: 0.76; for GGAACGAGGGCAAGTTGATACCAGAGTTTGATGG: 0.0746; for ATCTCTAGGTAACCAAGTTGAGTGAATGCCGAAC: -0.0449. In turn, ATTACAGGGTCACTAGGCCAGAGTAGGTACGAAT showed a PBM binding z-score of 3.45. The same measure for GCAAGCAGGCCATTTGGGTCACTCAATGACGGGC: -0.408; for CGTCAAAGTTTAACTAAGGTAACGTAAAGCACGC: 0.174. The same measure for AGTAGCAGGCCAAGTTTGGGTCACTCAAACAAAG: -0.474; for ATATGTAGGCTAGCTGGGGTCATTCAGACTAGGC: 1.1; for ATCTCTAGGTAAAAGTTCAGTGATTCCCGAGGAT: 7.32.

Sequence GGAACGAGAGCAAGTTGATAGCAGAGTTTGATGG showed a PBM binding z-score of -0.225.

On to TAGCCTAGGTGAGATCGGGCCAGTATACGCTATA, for which the PBM binding z-score is -0.335. For CAAACTATGTCACAGAGGTCAAAGTCCGTGCGTA the value was 3.36.

TCTTGTAGATCAGCAGGTTAAGAAAGCTGGCCAA returned a PBM binding z-score of 2.21. Turning to TCTAGTGGGTCACGGAGGTCACACACGACGGGTA, the PBM binding z-score was 5.61. CCTACTGGGCCATTCAGAGGTCATTTATCATATG had a PBM binding z-score of 0.841.

The sequence TTACCAAGGTGAGGGTCGTTGATCCCTCTGTAGA returned a PBM binding z-score of 0.53. The same measure for ACCGAAAGGTCGAAGGTGAGTATACCCACCCGAA: 1.89; for TTACCAAGGTGCAGGTCGTTGATCCCTCTGTAGA: 0.416; for GCTAGTTGGTCAGTAAAAGGTCACACAACGGTCG: 2.61. For AATACAGGGTCATCCTAGGCCAGAGTACGCACAG, the PBM binding z-score amounted to 2.82.

The sequence TTACCAAGGTGAAGGTGGTTGATCCCTCTGTAGA came in with a PBM binding z-score of 0.889. With ACTCGGAGGACAAAGATCAGAGCTACGCCAGTGA, the PBM binding z-score amounted to 0.508.

TCTGCTAGTTCAGTTGGTCAGCTAACGAGCTGCC returned a PBM binding z-score of 1.27.

With GCGACTGGGGCATTAGCAGGTTACCATAACTTAA, the PBM binding z-score was -0.0543. For GCGACTGGGGCAAAGCAGGATACCATAAGGTTGG the value was -0.094. The sequence GCGACTGGGGCAAAGCAGGTGACCATAAGGTTGG had a PBM binding z-score of -0.349. For GCGACTGGGGCAAAGCAGGTTACCAAAAGGTTGG the value was -0.194.
